# Rows were chosen to be rich in hits. Some 6% of all compounds tested hit in one or more screens of this group.
# DRD3 agonist: activates the human D3 dopamine receptor. P35462. D3R DiscoveRx beta-arrestin cells, luminescence, 90 min. max activation, %. 410,000 tested, 0.58% active; in the data active = max activation above about 30%; note: 0% is about no effect
# Target sequence (P35462 whole entry, looked up): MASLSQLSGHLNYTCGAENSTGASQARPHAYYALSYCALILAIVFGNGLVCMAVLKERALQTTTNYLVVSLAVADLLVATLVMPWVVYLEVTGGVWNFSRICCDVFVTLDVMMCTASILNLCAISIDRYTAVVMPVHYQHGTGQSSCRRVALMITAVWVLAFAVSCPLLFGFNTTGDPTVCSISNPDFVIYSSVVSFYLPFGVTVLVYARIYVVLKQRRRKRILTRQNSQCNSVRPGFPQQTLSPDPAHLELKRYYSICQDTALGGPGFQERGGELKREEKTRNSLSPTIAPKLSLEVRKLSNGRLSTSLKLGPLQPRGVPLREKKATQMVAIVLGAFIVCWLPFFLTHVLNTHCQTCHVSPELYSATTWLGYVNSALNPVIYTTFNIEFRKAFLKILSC
#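 Agonist mode: compounds and dopamine controls were applied to plated cells for 90 min at 37 degrees C after an overnight attachment at 1500 cells/well. Luminescent read-out followed 30 - 60 minutes at room temperature with DiscoveRx detection reagent.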
# D1 agonist: human D1 receptor agonism; P21728; HEK293 T-REx D1 cells, calcium flux, agonist mode; activation, % at 2 µM; 360,000 tested, 1% active; in the data active = activation above about 30%; note: 0% is about no effect
#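 Inducible HEK293 T-REx D1 cells, force-coupled to calcium signalling, were plated at 4000 cells/well with tetracycline and held overnight at 30 C. After no-wash calcium dye loading, compound-evoked calcium rise over 180 s flagged agonists.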
# D1 PAM: human D1 dopamine receptor positive modulation | HEK293 TREx D1 cells, calcium flux, dopamine EC20 potentiation | P21728 | 360,000 tested, 0.036% active | potentiation, % at 10 µM; in the data active = potentiation above about 30%; note: 0% is about no effect
# DRD3 antagonist: blocks the human D3 dopamine receptor; P35462; 360,000 tested, 2.5% active; D3R cells, DiscoveRx beta-arrestin luminescence, antagonist mode; active compounds read low; AID 652054; max response, negative = inhibition, %; in the data active = max response below about -50%; note: % is set by controls: 0 for no effect and ±100 for the full control effect
#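 Cells expressing the human receptor were seeded at 1500 cells/well, incubated overnight at 37 degrees C in 5% CO2, then exposed to library compounds with dopamine controls for 90 minutes at 37 degrees C before luminescent detection.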
# D1 antagonist: antagonists of human D1 dopamine receptor | 360,000 tested, 3.2% active | HEK293 TREx D1 cells, calcium flux, dopamine EC80; active compounds read low | P21728 | activity change, negative = inhibition, % at 10 µM; in the data active = activity change below about -30%; note: % is set by controls: 0 for no effect and ±100 for the full control effect
#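 Antagonism measured as reduced calcium response to an EC80 dopamine addition following 180 s compound pre-read; cells were inducible HEK293 Trex D1 plated overnight at 30 C, read kinetically at 1 cycle/sec.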
# The depositor's hits bear a star; u = inconclusive; x = not tested or not shown.
SMILES,DRD3 agonist,D1 agonist,D1 PAM,DRD3 antagonist,D1 antagonist
COc1ccc(CN2C(=O)C(Cc3ccccc3)Nc3ncnc(N4CCN(c5ccccc5)CC4)c32)cc1 (stereo unspecified),-47,6,-5,-111*,-10
Cc1nn(CCC(=O)Nc2cc(F)ccc2F)c(=O)c2nn(-c3ccccc3)c(C)c12,-6,1,-2,x,-1
c1ccc2c(c1)oc1c(Nc3ccc4c(c3)OCO4)ncnc12,-4,0,-6,-27,-7
CC(C)(c1ccccc1)c1ccc(OCCCN2CCNCC2)cc1,-5,59*,-4,-10,6
O=C1C(Cc2ccccc2)Nc2ncnc(N3CCOCC3)c2N1Cc1ccc(Br)cc1 (stereo unspecified),-27,1,-5,-66*,9
CCOC(=O)CN1C(=O)S/C(=C/c2ccc3c(c2)n(C)c(=O)n3C)C1=O,6,1,1,0,6
COCCCN(C(=S)Nc1cc(Cl)cc(Cl)c1)C(C)c1ccccn1 (stereo unspecified),-15,8,-3,10,-19
COc1cc2[nH]c(=S)n(NC(=O)c3ccccc3)c(=O)c2cc1OC,-29,2,-4,-61*,-11
Cn1c(=O)c2c(nc(CN3CCN(c4ccccc4F)CC3)n2Cc2ccc(F)cc2)n(C)c1=O,1,-2,2,x,9
O=C(Cn1cnc2c(nnn2Cc2ccc(F)cc2)c1=O)OCc1ccccc1,0,0,-3,11,2
O=c1cc(CN2CCCCCC2)nc2sccn12,-6,3,-2,-5,0
Cc1ccc(-n2nnc3c(=O)n(Cc4cccc(C)c4)cnc32)cc1,-8,7,-3,-1,-7
OCC1(Cc2ccc(Cl)cc2)CCN(CCCc2ccccc2)CC1,7,27,-2,-65*,-7
Cc1cc(NC(=O)/C(C#N)=C/c2ccco2)n(-c2ccccc2)n1,-1,1,-6,-11,2
CCOC(=O)C(NC(=O)CC)(N1CCc2ccccc2C1)C(F)(F)F (stereo unspecified),6,-1,2,0,-5
CCc1nc2ccc(C(=O)Nc3cc(-c4ccccc4)ccc3OC)cn2c1N(C=O)CCC(C)C,69*,x,x,6,x
Cc1c(Cl)cccc1-n1nnc(-c2nc(-c3ccc4c(c3)OCO4)no2)c1C,0,2,-2,x,-10
COc1ccc(CCNC(=O)Cn2cc(C(=O)c3ccc(Cl)cc3)c(=O)c3ccc(C)nc32)cc1OC,-15,3,1,x,4
COc1ccc(N2C(=O)c3cccc4c(N(C)CCO)ccc(c34)C2=O)cc1,-4,49*,-3,0,-3
CC1=NN(c2nc(-c3ccc(C)cc3)cs2)C(=O)C1N=Nc1cccc(O)c1 (stereo unspecified),-9,2,2,4,-2
CC[C@@]12C(=O)N(c3cccc(Cl)c3)C(=O)N1[C@H](c1cccc(C)c1)[C@@H]1C(=O)N(Cc3ccccc3)C(=O)[C@@H]12,2,5,-2,u,9
Cc1ccc(NC(=O)C2CCC(CNS(=O)(=O)c3ccc4c(c3)CCCC(=O)N4)CC2)cc1F (stereo unspecified),7,2,2,x,-9
CCOc1ccc(-c2cc(NC(=O)Nc3ccccc3C(F)(F)F)c(C(=O)OC)s2)cc1,-1,0,-3,x,5
Cc1ccsc1C(=O)N1CCC1(C)C(=O)NS(=O)(=O)c1ccccc1 (stereo unspecified),-15,x,x,-25,x
COc1cc(CNCc2cccs2)ccc1OCc1ccccc1,-5,18,-6,-21,-12
SMILES,DRD3 agonist,D1 agonist,D1 PAM,DRD3 antagonist,D1 antagonist
COc1ccccc1NC(=O)Cn1c(=O)n(Cc2ccco2)c(=O)c2oc3ccccc3c21,-7,0,-4,x,1
CCc1ccc(C2(C)SC(NC(C)=O)=NN2C(C)=O)cc1 (stereo unspecified),1,56*,1,8,2
CCN(Cc1ccccc1)C(=O)c1cccc(S(=O)(=O)N2CCN(c3ccc(F)cc3)CC2)c1,-5,5,-3,7,-63*
CCCCNc1c(-c2ccc(OC)c(SC(C)CC)c2)nc2cc(C)ccn12 (stereo unspecified),63*,x,x,4,x
CCN(Cc1ccccc1)S(=O)(=O)c1ccc(C(=O)N(CCCN(C)C)c2nc3cc4c(cc3s2)OCO4)cc1,-16,9,-9,-7,-66*
O=C(Oc1c(CN2CCOCC2)cc(Cl)c2cccnc12)c1cccs1,-19,1,-2,-63*,15
Cc1ccc2cc(COC(=O)c3cccc([N+](=O)[O-])c3)c(=O)[nH]c2c1,-1,1,-7,7,-34*
O=C(CSc1ccccc1)Nc1cccc(S(=O)(=O)N2CCCC2)c1,4,5,-2,1,-32*
CC(C)(C)OC(=O)[C@H](Cc1ccccc1)NC(=O)c1[nH]cnc1C(=O)Nc1cccc(Cl)c1,0,2,-3,-54*,2
COc1ccc(NC(=O)c2c(C)oc3ccc(O)c(CN4CCC(C)CC4)c23)cc1Cl,-4,8,0,x,17
Cc1cccc(Nc2nc(N)c([N+](=O)[O-])c(N3CCCC(C)C3)n2)c1 (stereo unspecified),4,2,2,6,10
O=C(N/N=C/c1cc([N+](=O)[O-])ccc1Cl)c1cc(-c2ccccc2)nc2ccccc12,1,1,-8,24,-47*
CCN(CC(=O)NCc1ccc(Cl)cc1)C(=O)/C=C/c1ccccc1,6,0,2,5,-31*
O=C(NCc1nnc(-c2cc3ccccc3[nH]2)s1)c1ccccc1,x,3,-5,x,4
Cc1ccc(N2CCN(C(=O)CCc3nc4ccccc4[nH]3)CC2)c(C)c1,3,6,2,-17,-35*
CCCSc1nc2sc3c(c2c(=O)n1-c1ccc(C)c(Cl)c1)CCN(C(C)=O)C3,-3,2,2,x,26
O=c1cc(CSCc2ccc(Cl)cc2)[nH]c(=O)[nH]1,1,3,-1,-12,-12
Cc1ccccc1NC(=O)C1CCN(S(=O)(=O)c2c(C)noc2/C=C/c2ccco2)CC1,-15,0,5,x,-33*
COc1ccc(NC(=O)Cn2c(=O)n(Cc3ccc4c(c3)OCO4)c(=O)c3ccc(C(=O)NC4CCCCC4)cc32)cc1,3,1,0,x,-25
Cc1ccc(/C=N/N2C(=S)SC(C)(C)C2N(O)C(=O)Nc2ccc([N+](=O)[O-])cc2)cc1 (stereo unspecified),-7,2,-4,-58*,7
Cc1ccc(C(=O)NCCN2CCOCC2)cc1,-32,-1,-3,u,13
NC(=O)c1ccc[n+]([C@H]2O[C@@H](COP(=O)([O-])OP(=O)(O)OC[C@H]3O[C@@H](n4cnc5c(N)ncnc54)[C@H](O)[C@@H]3O)[C@H](O)[C@@H]2O)c1,-11,190*,23,5,20
Oc1ccc(C=NNc2ccccn2)c(O)c1,1,x,x,-61*,x
CC(C)C(=O)C1=Cc2cc([N+](=O)[O-])ccc2OC1N1CCOCC1 (stereo unspecified),-6,5,2,u,-7
